The values below come from PubChem BioAssay AID504329 (Southern Research Specialized Biocontainment Screening …, 2011).

Screen size: about 340,000 compounds; about 1,000 (0.29%) were called active. No stated cut-off is given here; in the data, inconclusive means inhibition above about 27% without an active follow-up result; inactive means below that. Only a sample is shown. Entries with a potency or affinity are not part of this list.

A short description of the assay: NS1A inhibition, H1N1 influenza, cell based functional assay (AID 504329). As to conditions: percent inhibition, at 12.5 µM, active compounds read high.
By inhibition is commonly meant the relative decrease from the control value, in per cent. Consider `CCN1C(=O)/C(=C/C=C2/Sc3ccc4ccccc4c3N2CCO)SC1=S`, for which the inhibition was -5.98% (inactive).
The result for `CCN1C(c2ccccc2)=C(c2ccccc2)S/C1=C\C=C1/SC(=S)N(C)C1=O` reads 15.8% (inactive); that for `CCCCCC/C=C/c1ccc(OC)c([C@H]2[C@H]3C=CC[C@@H](C)[C@@H]3C(=O)N2Cc2ccccc2)c1`, 6.03% (inactive).
As for `CCN1/C(=C/c2ccc3cc(C)ccc3[n+]2CC)Sc2cc(C)ccc21`, the inhibition is 19.4% (inactive).
In the case of `CCN1/C(=C\c2ccc3ccccc3[n+]2CC)Sc2cc(C)ccc21`, the inhibition was 11.8% (inactive).
The result for `Cc1cc(C)nc(NS(=O)(=O)c2ccc(NS(=O)(=O)c3ccc(C#N)cc3)cc2)n1` reads -5.4% (inactive).
With `COC(=O)CNC(=O)CN(c1ccc(OC)cc1OC)S(=O)(=O)c1ccccc1`, the inhibition was -1.66% (inactive).
The result for `Cc1cccc(NC(=O)Cn2c(O)c(N=NC(=O)c3ccncc3)c3ccccc32)c1` reads -15.6% (inactive); that for `O=C1NC(c2ccncc2)Nc2sc3c(c21)CCCC3` (stereo unspecified), 2.95% (inactive); that for `O=C1NC(c2cccs2)Nc2sc3c(c21)CCCC3` (stereo unspecified), 3.69% (inactive).
The result for `CN1CCc2c(sc3c2C(=O)NC(c2ccccc2)N3)C1` (stereo unspecified) reads -3.09% (inactive).
The result for `CN1CCc2c(sc3c2C(=O)NC(c2cccs2)N3)C1` (stereo unspecified) reads 1.19% (inactive).
Turning to `CN1C(=O)/C(=C2\SC(N3CCCCCC3)=NC2=O)c2ccccc21`, the inhibition was 20.3% (inactive).
As for `CCN1C(=O)/C(=C2\SC(N3CCCCC3)=NC2=O)c2ccccc21`, the inhibition was 14.1% (inactive).
The result for `CCN1C(=O)/C(=C2\SC(N3CCOCC3)=NC2=O)c2ccccc21` reads 23.1% (inactive); that for `CCCCN1C(=O)/C(=C2\SC(N3CCOCC3)=NC2=O)c2ccccc21`, 8.19% (inactive); that for `COC(=O)c1sccc1NC(=O)c1ccc(Br)o1`, 3.08% (inactive).
In the case of `Cc1nc2ccccc2c(=O)n1NC(=O)c1cc(Br)ccc1Cl`, the inhibition is 3.26% (inactive).
In the case of `CCOC(=O)c1c(NC(=O)CNCCO)sc(C)c1C`, the inhibition is -0.57% (inactive).
The result for `CN(CCCNC(=O)c1cc2c(=O)[nH]c3ccccc3c2n1C)Cc1ccccc1` reads -0.58% (inactive).
For the compound `CCN1CCN(C(=O)c2cc(-c3ccc(Cl)s3)nc3ccccc23)CC1`, the inhibition is -3.92% (inactive).
The result for `COc1cc(C(=O)OCC(=O)NC(=O)c2cccn2C)ccc1OC(F)F` reads 5.75% (inactive); that for `COc1ccc(Oc2ccccc2/C=N/O)cc1`, -9.31% (inactive).
Consider `COc1ccc2nc(-c3ccccn3)[nH]c2c1`, for which the inhibition is -6.69% (inactive).
Take `CC(C)(C)c1cc(=O)[nH]c(SCc2ccccc2)n1`: the inhibition is -17.8% (inactive).
For `Cn1nc(C(F)(F)F)c(CO)c1Sc1ccc(F)cc1`, the inhibition is 5.51% (inactive).
The result for `CN(CCCS(=O)(=O)[O-])c1ccc(/C=C/c2ccc3ccccc3[n+]2C)cc1` reads -6.52% (inactive); that for `C[n+]1c(/C=C/c2ccc3c(c2)OCO3)ccc2ccccc21`, 8.1% (inactive).
In the case of `CC[n+]1c(SC)ccc2cc(OC)ccc21`, the inhibition is -5.15% (inactive).
The result for `CN(C)c1ccc(/C=C/c2ccc3ccccc3n2)cc1` reads -37.5% (inactive); that for `CN(C)c1ccc(/C=C/c2nc3ccccc3c(=O)[nH]2)cc1`, -10.6% (inactive).
The result for `CC[n+]1c(/C=C/c2ccc(OC)c(OC)c2)ccc2ccccc21` reads 3.91% (inactive); that for `CC[n+]1c(/C=C/c2ccc(OC(C)=O)c(OC)c2)ccc2ccccc21`, 18.9% (inactive); that for `CC[n+]1cc(C)ccc1/C=C/c1ccc(N(C)C)cc1`, -3.01% (inactive).
The result for `O=C(Nc1nc2ccccc2[nH]1)NC1CCCCC1` reads -9.13% (inactive); that for `O=C(N/C=N/OCc1ccc(Cl)cc1Cl)NOCc1c(Cl)cccc1Cl`, -13.6% (inactive).
On to `Cc1ccc(S(=O)(=O)NCC(c2ccc3c(c2)OCO3)N2CCN(c3ccccc3)CC2)cc1` (stereo unspecified), for which the inhibition was -19.9% (inactive).
The result for `Cc1[nH]c(C)c(S(=O)(=O)NCc2ccccc2Cl)c1C(=O)N1CCCC1` reads 9.96% (inactive); that for `c1csc(C(c2nnnn2C2CCCC2)N2CCOCC2)c1` (stereo unspecified), 5.59% (inactive); that for `O=C(CCNC(=O)c1ccccc1Cl)Nc1ccccc1N1CCCC1`, -8.83% (inactive).
Turning to `O=C(NCCN1CCOCC1)c1noc2c1CCc1ccccc1-2`, the inhibition is 1.97% (inactive).
The result for `CCCCCN1C(=O)Cn2c(nc3ccccc3c2=O)C1C` (stereo unspecified) reads 4.12% (inactive); that for `Cc1noc(/C=C/N(C)C)c1S(=O)(=O)N1CCN(c2ccc(F)cc2)CC1`, 4.41% (inactive); that for `CN(C)c1ccc(/C=C/c2cc[n+](C)c3ccccc23)cc1`, 58.9% (inactive).
Consider `CC[n+]1ccccc1/C=C/c1ccc(N(C)C)cc1`, for which the inhibition is 8% (inactive).
Regarding `COC(=O)c1ccc(CNC(=O)c2sccc2-c2ccccc2)cc1`, the inhibition was 4.96% (inactive).
Consider `COc1ccc2[nH]c3c(=O)n4c(nc3c2c1)SCC4`, for which the inhibition was -0.07% (inactive).
The result for `CCCCc1ccc(NS(=O)(=O)c2cccc(C(=O)N3CCNC(=O)C3)c2)cc1` reads 0.4% (inactive); that for `Clc1ccc2c(NNc3ccccc3Cl)ccnc2c1`, 6.7% (inactive); that for `Oc1ccc(Nc2ccnc3cc(Cl)ccc23)cc1`, 3.37% (inactive).
The result for `N/C(=N\N=C\c1ccc2c(c1)OCO2)SC1CC(=O)N(c2ccc(C(=O)O)cc2)C1=O` (stereo unspecified) reads 1.14% (inactive).
The result for `Fc1ccc(Nc2nc(N3CCOCC3)c3ccccc3n2)cc1` reads 4.75% (inactive); that for `Cc1ccc(Nc2nc(N3CCOCC3)c3ccccc3n2)cc1`, 5.53% (inactive).
Consider `CCCOc1ccc(C(=O)NCCN2CCOCC2)cc1`, for which the inhibition is -8.97% (inactive).
As to `O=C1C2C3CCCC3=C3CCCC3C2C(=O)N1c1ccc(F)cc1` (stereo unspecified), the inhibition was -3.36% (inactive).
With `CCOc1ccc(NS(=O)(=O)c2ccc(-c3cnc(C4CC4)o3)cc2)cc1`, the inhibition is -5.05% (inactive).
The result for `CCSc1nnc(CNc2ccc(C)cc2)n1C` reads -3.37% (inactive); that for `Oc1ccc(/C=N/N(c2ccccc2)c2ccccc2)cc1O`, 1.06% (inactive); that for `Oc1ccc(/C=N/N(Cc2ccccc2)c2ccccc2)c(O)c1O`, 19.2% (inactive).
Turning to `COc1ccc(CCC(=O)N(C)CC(=O)Nc2cc(C)ccc2C)cc1`, the inhibition was -11.1% (inactive).
`CC(C)OC(=O)c1cc(NC(=O)C2C3C=CC(O3)C2C(=O)O)cc(C(=O)OC(C)C)c1` (stereo unspecified): the inhibition is 6.16% (inactive).
